HCV inhibitor – HCV inhibition; Huh7.5.1 HCVcc-Cre infection, luciferase reporter, 44 h; Potency, µM (series often up to 41.8 µM), without a hit: at the top dose activity change, negative = inhibition, actives largely listed as inhibitors; 340,000 tested, 3.4% active; AID 651820; active means well fitted inhibition curve with a large enough effect; inconclusive means small, poorly fitted or top-dose-only effect, or another doubt; inactive means no such curve, though single readings can be large or run the other way
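Whole-lifecycle infectious HCVcc-Cre system; cells 1,000/well, compound then virus (~0.5 moi) added 4 h after plating, 44 h culture. Luciferase read 15 sec following 15 min substrate incubation, room temp.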
VACV mCherry inh – vaccinia inhibition (mCherry reporter); Vaccinia virus mCherry reporter infection, fluorescence; 310,000 tested, 0.63% active; AID 720579; Potency, µM (top dose mostly 36.5 µM), for inactives: at the highest dose activity change, negative = inhibition, most hits filed as inhibitors; calls by dose curve; tested in A549 cells; further: nearly all actives have a fitted effect of over 35% in size
Vaccinia Venus – vaccinia inhibition (Venus reporter); Vaccinia virus Venus reporter expression, fluorescence; Potency, µM (series often up to 36.5 µM), for inactives: at the top dose activity change, negative = inhibition, usual class: inhibitors; 330,000 tested, 0.46% active; AID 720580; calls by dose curve; tested in A549 cells; further: nearly all actives have a fitted effect of over 30% in size
The depositor's hits bear a star; i = inactive; u = inconclusive; x = not tested or not shown; [ ] = another dose, or the depositor's remark. Most compounds without a hit are left out; they make up all but 3.3% or so of the library. On the % scale 0 is the no-effect control and ±100 the full control effect; potency means the concentration at half of the fitted maximal effect.

SMILES	HCV inhibitor	VACV mCherry inh	Vaccinia Venus
O=C(Nc1cccc(S(=O)(=O)N2CCCCC2)c1)c1ccc(S(=O)(=O)C(F)F)cc1	u	-22.0%	-27.6%
Cc1ccc(NC(=O)c2ccc(=O)[nH]n2)cc1S(=O)(=O)Nc1ccc(SC(F)F)cc1	3.16µM*	x	x
CN1CCN(C(c2ccc(C(F)(F)F)cc2)c2ccc3cccnc3c2O)CC1 (stereo not drawn)	11.2µM*	u	-18.3%
COc1cc(OC)c(NC(=O)N2CCOCC2)cc1Cl	8.1%	-8.1%	-2.0%
CCN(CC)CCCNC(=O)c1ccc2c(Cl)c3c(nc2c1)CCCC3	u	-4.3%	-29.9%
CC(=O)c1c(C)[nH]c(C(=O)Nc2cccc(S(=O)(=O)N3CCCCC3)c2)c1C	12.6µM*	x	x
CC(C)CCOc1ccc(CC(=O)NO)cc1	x	4.3%	-16.1%
COc1ccccc1-c1oc2ccccc2c1C#CCCO	14.1µM*	i	-20.8%
COc1ccc(CC(=O)Nc2cccc(SC)c2)cc1	15.1%	-17.2%	-15.2%
Cc1cc(-c2ccnc(-n3ncc(C(=O)NCC4COCCO4)c3C)n2)c(C)s1 (stereo not drawn)	x	-18.1%	-4.4%
Cc1c(C(=O)N2CCN(c3ccc(F)cc3)CC2)sc2nc(-c3ccccc3)cn12	1.2%	x	x
CCc1ccc(NC(=S)NC2CC3CCCC(C2)N3Cc2cccs2)cc1 (stereo not drawn)	7.94µM*	u	-23.6%
COC(=O)c1sc(N)c(C(=O)OC)c1Cn1ncc(Cl)c(Cl)c1=O	11.2µM*	u	-8.8%
COc1ccc(Br)cc1C(=O)Nc1cccc(NC(=O)c2ccco2)c1	u	i	-24.9%
COC(=O)c1ccc2c(c1)NC(=O)C1CCCN21 (stereo not drawn)	-18.9%	-6.5%	-2.6%
O=C1C=CC(=C(c2ccc(O)cc2)c2ccc(O)cc2)C=C1	10µM*	-26.8%	1.8%
CC1CCN(S(=O)(=O)c2ccc3c(c2)N(CC(=O)NC(C)C)C(=O)CO3)CC1	x	-10.4%	-11.3%
CC1CCCCN1CCNC(=O)c1ccc2c(=O)n(Cc3ccc(Cl)cc3)c(=S)[nH]c2c1 (stereo not drawn)	2.24µM*	-14.4%	u
Cc1ccc2c(c1)C1(C)C(C(C)(C)N2C=O)C1(Cl)Cl (stereo not drawn)	17.8%	x	x
Cn1nc(C(=O)NCCc2ccc(S(N)(=O)=O)cc2)c2c1-c1ccccc1S(=O)(=O)C2	-15.8%	x	x
COc1ccccc1C(=O)N1CCOc2ccc(C(C)(O)CCn3cccn3)cc2C1 (stereo not drawn)	x	-13.5%	-9.0%
Cc1ccc(C)c(NC(=O)CSc2nccn2-c2cccc(C)c2C)c1	x	-7.6%	-14.6%
O=C(NCC(=O)N1CCCCC1)c1sc2ccccc2c1Cl	2.2%	x	x
O=C(N[C@H]1C/C=C\C[C@@H](CC(=O)N(CCO)Cc2ccccc2)C(=O)NC[C@H](c2ccccc2)OC1=O)OCC1c2ccccc2-c2ccccc21	u	10µM*	u
N=c1c(-c2nc3ccccc3[nH]2)cc(C(=O)c2cccs2)nn1-c1ccccc1	-2.3%	x	x
SMILES	HCV inhibitor	VACV mCherry inh	Vaccinia Venus
CCOC(=O)c1ccc(NC(=O)c2cc3cc(C)ccc3n2C)cc1	x	-1.7%	-11.8%
CCCCCn1c(=O)[nH]c2cc(C(=O)NCCCN3CCCCC3)ccc2c1=O	10µM*	x	x
CCCCC(=O)NC(c1ccccc1)c1ccc2cccnc2c1O (stereo not drawn)	2.82µM*	1.58µM*	u
Cc1nn(-c2ccc(Cl)cc2)c(=O)c2ccccc12	5.5%	x	x
COC(=O)C1CCN(C(=O)c2oc3c(Cl)cc(C)cc3c2C)CC1	-22.3%	x	x
Cc1cc(C)cc(NC(=O)CN2CCC(NC(=O)c3cccc(F)c3)CC2)c1	5.7%	-8.1%	u
CC(=O)N[C@@H](C)C(=O)NCC1Cc2cc(C)cc(-c3cnccn3)c2O1 (stereo partly drawn)	x	-7.2%	3.7%
CCn1c2ccccc2c2cc(C3C(C#N)=C(N)Oc4n[nH]c(COC)c43)ccc21 (stereo not drawn)	u	-25.5%	-19.7%
COC(=O)c1c(OCCN2CCCCC2)cc(=O)n2c1CCN(Cc1cccc3nccnc13)CC2	x	i	-14.9%
CC(=O)Nc1ccc(NC(=O)c2c(C)nn(-c3ccccc3)c2-n2cccc2)cc1	x	-6.6%	2.4%
COc1ccc(C(=O)NCCN2Cc3ccccc3OC(c3ccsc3)C2)c(OC)n1 (stereo not drawn)	x	-8.0%	10.0%
O=C(CCNC(=O)c1ccc([N+](=O)[O-])cc1)NNC(=O)c1ccccc1F	12.4%	x	x
COc1ccc(NC(=O)Cn2nc(C)c3nn(-c4ccc(Cl)cc4)c(C)c3c2=O)cc1	x	-17.9%	-14.8%
CCOC(=O)N1CCN(Cc2ccc3c(c2)CN(C(=O)c2cc(-c4ccccc4)no2)CCO3)CC1	x	-26.4%	-29.0%
COc1ccc(OC)c(Nc2nc(-c3ccc(C)cc3)nc3ccccc23)c1	x	-6.1%[7.34 µM]	4.5%[7.34 µM]
COc1ccc2c(c1)CCc1cnc(-n3ncc(C(=O)N(C)CCc4ccccn4)c3C)nc1-2	x	-9.5%	-29.9%
COC(=O)c1cc(=O)n(Cc2ccc(OC)c(OC)c2)c(=Nc2ccc(F)cc2)s1	11.2µM*	1.5%	-4.3%
CC(C)(C)OC(=O)C[C@H]1C/C=C\C[C@H](CC(=O)N[C@@H](CO)Cc2ccccc2)C(=O)N[C@H](C(C)(C)C)COC1=O	14.1%	-10.1%	-9.2%
Clc1cccc(-n2ncc3c(NCCC4=CCCCC4)ncnc32)c1	x	-12.3%	-5.3%
O=[N+]([O-])c1ccc2c(c1)nc1n2CCCCC1	-10.8%	-6.5%	-7.0%
O=C(Nc1nc(-c2cccnc2)cs1)c1cccc([N+](=O)[O-])c1	u	-15.6%	-11.4%
CC(OCC(O)CN(C)Cc1nc2ccccc2c(=O)[nH]1)c1ccc(Cl)cc1 (stereo not drawn)	10µM*	i	-29.0%
COc1ccc(OC)c(/C=C(\C#N)c2nc(-c3ccc(F)cc3)cs2)c1	x	-9.8%[7.34 µM]	-2.2%[7.34 µM]
Cc1ccsc1CN(C)CC(=O)Nc1cccc(S(=O)(=O)N(C)c2ccccc2)c1	u	-2.6%	-21.2%
O=[N+]([O-])c1cc(Cl)cc2c1nc(NCCO)c1ccccc12	2µM*	0.891µM*	u
SMILES	HCV inhibitor	VACV mCherry inh	Vaccinia Venus
CCOC(=O)c1cc(OC(=O)c2cc(OC)cc(OC)c2)n(-c2ccccc2)n1	x	3.1%	-1.6%
O=C(Nc1cccc(NC(=O)c2ccc(-c3cccc(Br)c3)o2)c1)c1ccco1	3.55µM*	-2.9%	-15.3%
Oc1c(C(Nc2cccc(C(F)(F)F)c2)c2cccnc2)ccc2cccnc12 (stereo not drawn)	11.2µM*	-22.5%	-23.7%
C=C[C@](C)(O)CCC1C(=C)CC(O)C2C(C)(C)CCCC12C (stereo partly drawn)	x	-10.9%	-9.1%
C[C@@H]1CN([C@@H](C)CO)C(=O)Cc2cc(NC(=O)Nc3ccc(F)cc3)ccc2O[C@@H]1CN(C)Cc1ccc(Cl)c(Cl)c1	u	u	11.2µM*
Cc1ccccc1Cn1nnc(-c2ccc(F)cc2)n1	-7.4%	-16.1%	-12.7%
COc1ccc(C)cc1NC(=O)CSc1ccc(-c2ccccn2)nn1	u	15.8µM*	u
O=C(O)CSc1cc(NS(=O)(=O)c2cccc([N+](=O)[O-])c2)c2ccccc2c1O	11.2µM*	10µM*	u
COc1ccc(CNCc2ccco2)cc1OCc1ccccc1	8.4%	-8.9%	-12.3%
O=C(NNc1nc(=O)c2cccnc2s1)c1ccccc1O	3.16µM*	-7.2%	-2.3%
S=C(Nc1ccccc1)N1CCCCCC1	1.8%	-11.2%	-4.0%
Cc1ccc(Nc2nc(N)nc(CCl)n2)cc1	-80.7%	i	-7.5%
O=C(CCCc1c[nH]c2ccccc12)N1CCOCC1	7.2%	-10.6%	-3.1%
COc1ccc(OC)c(S(=O)(=O)N2CCN(c3ccccn3)CC2)c1	-0.3%	-16.3%	-17.4%
CCOC(=O)Cc1csc(NC(=O)c2ccc(N3CCOCC3)cc2[N+](=O)[O-])n1	11.2µM*	x	x
COC(=O)c1ccc(NC(=O)c2c(-c3ccccc3)c(-c3ccccc3)nn(C)c2=O)cc1	x	-9.6%	-12.2%

High-throughput results from PubChem.
